Assay outcomes from PubChem BioAssay.
PINK1 modulator – modulators of PINK1 expression. PINK1 immunofluorescence, high-content cytometry, 24 h. Potency, µM (series often up to 76.6 µM), inactives show at the highest dose activation (PINK1 increase), usual class: activators. 410,000 compounds, 0.2% hits; active means well fitted activation curve with a large enough effect; inconclusive means small, poorly fitted or top-dose-only effect; cell line not stated here; further: % of control where 0% means no effect; nearly all actives have a fitted effect of over 65% in size
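A stable cell line was treated with compounds at 5 concentrations for 24 hours, with CCCP as control. PINK1 levels and mitochondrial localization were measured by immunofluorescence with mitochondrial, cell and nuclear markers after fixation, read by laser-scanning cytometry.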
Epigenetic reg – regulators of epigenetic silencing causing reporter derepression in mouse cells. murine LDR cells, GFP reporter derepression, 30 h. Potency, µM (doses to about 53.9 µM), without a hit: at the highest dose GFP activation, actives largely listed as activators. 280,000 compounds, 0.2% hits; further: % of control where 0% means no effect; nearly all actives have a fitted effect of over 60% in size
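Reporter derepression read as number of fluorescent GFP-positive objects, 20-120 um in size, counted by laser-scanning cytometer. Mouse LDR line with an epigenetically silenced CMV-GFP locus; compound incubation 30 h, 37 C.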
RORg inh – blocks mouse ROR gamma transcriptional activity. P51450. Drosophila S2 Gal4-RORgamma UAS-luciferase reporter, 20 h. Potency, µM (highest dose often 53.6 µM), inactives show top-dose activity change, negative = inhibition, actives largely listed as inhibitors. 310,000 compounds, 5.4% hits; further: on the % scale 0 is the no-effect control and ±100 the full control effect; nearly all actives have a fitted effect of over 60% in size
Target sequence (P51450 whole entry, looked up, the tested form may be a part): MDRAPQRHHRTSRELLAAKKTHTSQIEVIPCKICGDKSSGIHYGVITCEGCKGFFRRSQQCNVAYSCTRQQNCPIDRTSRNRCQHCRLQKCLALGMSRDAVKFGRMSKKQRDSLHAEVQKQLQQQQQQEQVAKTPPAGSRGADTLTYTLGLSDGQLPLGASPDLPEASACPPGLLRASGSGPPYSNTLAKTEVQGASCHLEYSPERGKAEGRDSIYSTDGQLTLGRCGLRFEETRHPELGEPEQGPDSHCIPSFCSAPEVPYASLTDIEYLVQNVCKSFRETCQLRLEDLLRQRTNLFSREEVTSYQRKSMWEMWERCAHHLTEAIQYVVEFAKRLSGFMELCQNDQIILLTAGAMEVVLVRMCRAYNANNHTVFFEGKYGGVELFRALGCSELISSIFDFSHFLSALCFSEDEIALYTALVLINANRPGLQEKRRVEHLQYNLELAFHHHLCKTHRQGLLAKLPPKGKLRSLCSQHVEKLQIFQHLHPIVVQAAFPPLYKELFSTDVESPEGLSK
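A Gal4/UAS one-hybrid system in insect cells: metallothionein-promoter Gal4–ROR gamma fusion plus Photinus luciferase reporter. Copper sulfate 700 uM final, 20 hr ambient incubation, luminescent detection after 10 min with reagent.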
VP16 counter – inhibits Gal4-VP16 luciferase reporter, ROR gamma counter-screen | Drosophila S2 Gal4-VP16 UAS-luciferase, luminescence, 20 h | Potency, µM (doses to about 53.6 µM), inactives show at the top dose activity, negative = inhibition, usual class: inhibitors | 310,000 compounds, 3.5% hits;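 further: Gal4-VP16 expression switched on by copper sulfate through the metallothionein promoter; on the % scale 0 is the no-effect control and ±100 the full control effect; nearly all actives have a fitted effect of over 50% in size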
Sfp PPTase inh – Sfp phosphopantetheinyl transferase inhibition; Q9F4F7; Biochemical Sfp PPTase activity, qHTS; Potency, µM, for inactives: largest response in the series, negative = inhibition, most hits filed as inhibitors; 310,000 compounds, 3.5% hits;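 further: the enzyme is Sfp with the accession as filed and its product quenches rhodamine fluorescence; 0% = enzyme reaction without inhibitor and -100% = no enzyme wells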
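With Hepes-Na pH 7.6 buffer containing 10 mM MgCl2, Sfp (15 nM) modified BHQ-2-YbbR (12.5 uM) using rhodamine-CoA (5 uM). Two reads 30 minutes apart at 525/598 nm yielded each well's rate.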
ClpP mod – qHTS Assay for Activators of ClpP | Potency, µM (top dose mostly 57.5 µM), without a hit: at the highest dose activity change, negative = active | ATP-dependent Clp protease proteolytic subunit (Bacillus subtilis (strain 168)), P80244 | 340,000 compounds, 1.9% hits | purified B. subtilis ClpP, FRET peptide cleavage, 20 min; active means well fitted falling curve with a large enough effect; inconclusive means small, poorly fitted or top-dose-only effect; inactive means no such curve, though single readings can be large or run the other way; further: the source files actives as falling curves though it sought activators and does not explain the sign; nearly all actives have a fitted effect of over 65% in size
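FRET quenching reversal measured ClpP activation: 10 microg/mL B. subtilis ClpP at pH 8 with the FRET-FV decapeptide, read at 430 nm after 320 nm excitation. The 20-min minus 0-min signal was scaled between DMSO/no-enzyme wells and ADEP (5.8 microM final).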
Starred values were filed as active, the others as inactive; [ ] = dose if it differs, or a comment. Sampled rows, rich in hits. Any-hit rate of the full collection: about 8.1%. Unless noted, the call rests on the fitted dose curve; in most records, active means well fitted curve in the direction sought with a large enough effect; inconclusive means small, poorly fitted or top-dose-only effect, or another doubt; inactive means no such curve, though single readings can be large; an effect the other way counts as inactive or inconclusive. Potency means the concentration at half of the fitted maximal effect.

How did CCCCNC(=O)[C@@H]1CC=C[C@@H]2CCN(Cc3ccc(OC)c(OC)c3)C(=O)[C@@H]21 do in these assays?
ClpP mod: 2%

What do the screens show for `S=c1[nH]nc(-c2cc(-c3ccccn3)nc3ccccc23)o1`?
PINK1 modulator: 0%; Epigenetic reg: -2%; RORg inh: 5µM*; VP16 counter: 0%; Sfp PPTase inh: -8%; ClpP mod: 6%

Results for CCOC(=O)c1ccc(COC(=O)c2ccc3c(c2)-c2ccccc2C3=O)cc1 ?
PINK1 modulator: 2%; Epigenetic reg: 3%; RORg inh: 0%; VP16 counter: -3%; Sfp PPTase inh: 3%; ClpP mod: -1%

How did Cc1ccc(-c2cc(C(=O)N3CCCC(C(F)(F)F)C3)c3ccccc3n2)o1 (stereo not drawn) do in these assays?
PINK1 modulator: -1%; ClpP mod: 16µM*

How did CC1=CC(C)(C)n2c(O)c(N=N)c3c(C)ccc1c32 do in these assays?
PINK1 modulator: 0%; Epigenetic reg: -3%; RORg inh: -3%; VP16 counter: -27%; Sfp PPTase inh: 12%

Results for CCOc1ccc(-c2cnc3n2CCC3)cc1 ?
PINK1 modulator: 6%; Epigenetic reg: 0%; RORg inh: 16µM*; VP16 counter: -27%; Sfp PPTase inh: 18%; ClpP mod: -17%

How did COc1cccc(OC)c1C(=O)N1CCN(Cc2ccncc2)CC1 do in these assays?
PINK1 modulator: -1%; Epigenetic reg: 0%; RORg inh: -1%; VP16 counter: -1%; Sfp PPTase inh: 10µM*; ClpP mod: 1%

How did O=C(CC[C@H]1O[C@@H](n2cnc3c(NC(=O)c4ccccc4)ncnc32)[C@H](O)[C@@H]1O)NCC(c1ccccc1)c1ccccc1 do in these assays?
PINK1 modulator: 1%; ClpP mod: 1%

How did O=C(c1ccc(O)cc1)c1ccc(C(=O)c2ccc(O)cc2)cc1 do in these assays?
PINK1 modulator: 7%; Epigenetic reg: 1%; RORg inh: inconclusive; VP16 counter: inconclusive; Sfp PPTase inh: 11%; ClpP mod: -3%

Results for Cc1ccc2[nH]c(CSc3nnc(NC(=O)c4ccccc4C)s3)cc(=O)c2c1 ?
PINK1 modulator: 3%; Epigenetic reg: -1%; ClpP mod: 2%

Results for Cc1ccc(-c2cc(-c3ccccc3)nc(N(C)N)n2)cc1 ?
PINK1 modulator: -1%; RORg inh: 13µM*; VP16 counter: inconclusive; Sfp PPTase inh: -13%; ClpP mod: -2%

Results for O=C(O)CNC(=O)c1ccc2c(c1)OCCO2 ?
PINK1 modulator: 13µM*; Epigenetic reg: -1%; RORg inh: -11%; VP16 counter: -8%; Sfp PPTase inh: -2%; ClpP mod: 0%

How did CN(C)C(=S)Nc1nc2ccccc2s1 do in these assays?
PINK1 modulator: 1%; Epigenetic reg: inconclusive; RORg inh: 0.5µM*; VP16 counter: 1.3µM*; Sfp PPTase inh: 14µM*; ClpP mod: 1%

Results for Cc1ccc(Nc2c(-c3cccs3)nc3nc(C)cc(C)n23)cc1 ?
PINK1 modulator: 0%; Epigenetic reg: 1%; ClpP mod: 0%

What do the screens show for `COc1cc(N2CCCC2)c(OC)cc1/C=C(/C#N)c1cccc(F)c1`?
PINK1 modulator: 17%; Epigenetic reg: 3.2µM*; RORg inh: -2%; VP16 counter: -8%; Sfp PPTase inh: inconclusive; ClpP mod: 1%

Results for COc1ccc(-c2nnc3n2N=C(c2ccc(OC)c(OC)c2)CS3)c(OC)c1 ?
RORg inh: 33%; VP16 counter: -1%; Sfp PPTase inh: 3%

How did O=C(NN=Cc1ccc2c(c1)CCC2)c1ccccc1[N+](=O)[O-] do in these assays?
PINK1 modulator: 15%; ClpP mod: -1%
